Source: PubChem BioAssay (several laboratories)
Compounds with a hit are over-represented: about 2.2% of the library has one in this group of screens.
APP 5UTR inh: APP translation inhibition; SH-SY5Y APP 5'UTR-luciferase reporter, luminescence; inhibition, % at 2 µM; actives 0.82% (n = 190,000); AID 1285;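 active = inhibition above a set limit, derived from the sample mean plus 3 SD, cut at about 45% in these data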
aSyn 5UTR inh: MLPCN primary screen, SNCA 5' untranslated region. alpha-synuclein 5'UTR reporter, inhibitor activity. actives 0.82% (n = 300,000). AID 1813. inhibition, % (tested at 7.5 µM); in the data active = inhibition above about 60%;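 also: H4 neuroglioblastoma cells stably carrying SNCA 5'UTR luciferase fusion; 0% = DMSO wells and 100% = positive control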
KLF5 inh: suppresses KLF5 promoter-driven expression; DLD-1 KLF5 promoter-luciferase reporter, luminescence; inhibition, % at 5 µM; actives 0.23% (n = 290,000); AID 1700;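 active = inhibition above a per-plate limit of that plate's mean compound inhibition plus 3 SD, cut at about 60% in these data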;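 also: 0% = DMSO wells and 100% = LY294002 at 200 µM; higher means less KLF5 promoter-driven luciferase light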
BaF3 parental: parental Ba/F3 viability inhibition as JAK2V617F counter-screen. CellTiter-Glo ATP luminescence. inhibition, % at 5.6 µM. actives 1.1% (n = 220,000). AID 1486;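 active = inhibition above a per-campaign cutoff, the mean inhibition of all tested compounds plus 3 SD, cut at about 27% in these data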;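 also: 0% = DMSO wells and 100% = JAK Inhibitor I control wells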
IEC-6 tox: IEC-6 cytotoxicity, counter-screen for KLF5 inhibitors. luminescence viability. inhibition, % at 5 µM. actives 0.78% (n = 290,000); in the data active = inhibition above about 22%;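 also: 0% = plate median of test compound wells and 100% = cytotoxic reference compound wells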
Ba/F3 V617F tox: loss of viability in JAK2V617F-driven Ba/F3 cells; Ba/F3 EpoR-JAK2V617F viability, ATP luminescence; actives 1.1% (n = 220,000); inhibition, % at 5.6 µM;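 active = inhibition above the campaign mean plus 3 SD over all tested compounds, cut at about 24% in these data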;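 also: cytokine-independent growth of Ba/F3 cells driven by EpoR plus mutant JAK2; 0% = DMSO-treated cells and 100% = JAK inhibitor I control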
* = called active by the depositor; nt = no result shown.

SMILES	APP 5UTR inh	aSyn 5UTR inh	KLF5 inh	BaF3 parental	IEC-6 tox	Ba/F3 V617F tox
N#Cc1c(NC(=O)c2ccccc2)sc2c1CCCCC2	-198	-16	-163	2	2	-3
CC(=O)c1c(N2CCCCC2)nc(=S)n(-c2ccccc2)c1C	11	6	-12	41*	-1	23
CC(C)(C)n1nc2c(c1NC(=O)c1cccc(Cl)c1)CS(=O)(=O)C2	nt	11	-7	nt	2	nt
Cc1ccc(NC(=O)C2(c3ccc([N+](=O)[O-])cc3)CCCC2)cc1	0	26	-4	50*	-1	2
COc1ccccc1-c1nc(-c2ccccn2)no1	-98	77*	-11	23	18	20
CCn1c(O)c(N=NC(=O)CNC(=O)c2ccccc2F)c2ccccc21	nt	-12	8	nt	-2	nt
COc1ccc(C(=O)C(CN2CCOCC2)c2ccccc2)cc1F (stereo unspecified)	62*	-108	26	49*	6	93*
O=C(c1ccc2c(=O)n(-c3ccccc3)c(=S)[nH]c2c1)N1CCCCC1	-2	4	-21	64*	1	45*
CCOCc1c(C(=O)OCC(=O)/C(C#N)=C(\C)N)oc2ccccc12	11	nt	-5	4	-2	0
Cc1cc(C)nc(NC(=O)c2ccc(COc3ccccc3Cl)cc2)c1	3	3	28	71*	19	62*
CC(C)(C)Nc1nc2nonc2nc1NC(C)(C)C	nt	9	-25	33*	-2	35*
CCCSc1ccc2nc(-c3ccccc3)cn2c1	-98	111*	41	8	0	8
CC(C)n1nc(C(=O)Nc2cccc(S(=O)(=O)NCc3ccco3)c2)c2ccccc2c1=O	nt	2	0	3	6	3
COc1ccc(O)c(C(=O)CC(=O)c2ccc(F)cc2)c1	-149	73*	-121	2	-2	0
CC(C)COc1ccc(C(=O)Nc2sc3c(c2C(=O)O)CC(C)(C)OC3)cc1	8	63*	12	5	3	-3
Cc1ccc(-n2c(C)cc(/C=C3\SC(=O)NC3=O)c2C)cc1	nt	-174	-190	nt	-14	nt
CC[n+]1c(/C=C2\C=C(C)CC(C)C2)sc2ccccc21 (stereo unspecified)	5	-11	-19	63*	-1	63*
Cc1ccc(Oc2ccc(-c3nc(N)nc(N)n3)cc2)cc1C	92*	6	-20	4	6	-5
CCNC(=S)N1CCN(C(=O)C(Cc2ccccc2)NC(C)=O)CC1 (stereo unspecified)	-30	3	12	5	4	5
CCN(CC)c1ccc(NC2=C(Cl)C(=O)c3ccccc3C2=O)cc1	96*	nt	-63	0	9	-2
N#Cc1c(N2CCCC2)ccc(Br)c1Cl	nt	-12	1	39*	-11	0
O=C(O)c1cc(C2CC2)nc2ccccc12	19	2	-11	11	-2	5
Cc1ccn2c(Nc3ccccc3)c(-c3ccccn3)nc2c1	59*	54	-38	7	-2	4
CCOC(=O)c1ccc(NC(=O)c2cccc(S(=O)(=O)N3c4ccccc4CC3C)c2)s1 (stereo unspecified)	-22	83*	-20	10	11	6
CC(=O)Nc1ccc(Nc2nc(-c3cc4ccccc4oc3=O)cs2)cc1	nt	-449	-170	nt	4	nt
SMILES	APP 5UTR inh	aSyn 5UTR inh	KLF5 inh	BaF3 parental	IEC-6 tox	Ba/F3 V617F tox
FC(F)Sc1ccc(-n2c(-c3ccc(Cl)cc3)c[n+]3c2CCC3)cc1	2	-4	0	44*	1	24*
CC(C)CC(=O)Nc1ccnn1C1CCN(C(=O)c2ccc(F)cc2Cl)CC1	nt	-12	-27	nt	2	nt
CCOc1cc(N2CCOCC2)c(OCC)cc1NC(=O)COC(=O)CCOc1cc(C)ccc1C	nt	-3	nt	nt	nt	nt
COc1ccc(-c2[nH]ncc2CN2CCN(c3ccc(F)cc3)CC2)cc1	nt	16	-8	-1	-3	-3
S=C(Nc1ccc(Cl)cc1)N1CCN(C2CCCCC2)CC1	-10	-11	-3	36*	-4	23
CCc1ccc2c(c1)[C@H]1OCC[C@H]1[C@@H](c1cccs1)N2	65*	38	-12	41*	9	19
Cc1c(/C=N/Nc2nc3ccccc3[nH]2)c2ccccc2n1C	nt	-61	-60	-1	18	-1
CN(CCCNC(=O)CCC(=O)N1CCOc2ccc(Cl)cc21)Cc1ccccc1	nt	-1	-21	nt	12	nt
COc1ccc(/C=C2\SC(=S)N(CCC(=O)NCCCn3ccnc3)C2=O)cc1	nt	54	22	nt	-5	nt
O=C(NCc1ccc2c(c1)OCO2)C1CC(=O)N(CCc2ccc(Cl)cc2)C1 (stereo unspecified)	nt	-10	-38	nt	2	nt
Cc1nnsc1C(=O)N1CCCC(Nc2ccc(F)c(F)c2)C1 (stereo unspecified)	nt	10	-26	nt	-1	nt
O=C(Nc1ccccc1Cl)c1ccc(S(=O)(=O)NCC2CCCO2)cc1 (stereo unspecified)	nt	-10	0	nt	0	nt
CC(=O)N(C(C)=O)c1ncc2c([nH]c3ccccc32)c1C#N	-14	65*	-3	-2	1	-4
Nc1ccccc1C(=O)NCCCN1CCN(c2cccc(Cl)c2)CC1	nt	16	nt	nt	nt	nt
COc1ccc(NC(=O)c2c(N)no[n+]2[O-])c(OC)c1	15	-6	-32	2	-2	-3
COc1cc2c3nnc(-c4ccc(F)cc4)c-3cn(Cc3ccccc3F)c2cc1OC	53*	nt	-15	4	-2	1
CC(=O)Nc1nc2ccc(S(=O)(=O)N3CCCC3)cc2s1	nt	13	-18	nt	-3	nt
Cc1cc(C(=O)NN=C2CCCCC2)c2ccccc2n1	80*	nt	2	0	3	0
Oc1c(N=NC(=S)Nc2ccccc2F)c2ccccc2n1Cc1ccc(Cl)cc1	23	70*	-18	6	-3	1
O=C(NCCc1ccc(Cl)cc1)C1CCC(=O)N1Cc1ccc(F)cc1 (stereo unspecified)	-3	29	-10	96*	-4	-3
Cc1cccc(/C=N/NC(=O)c2cc(C3CC3)nc3ccccc23)n1	nt	-5	2	nt	0	nt
CCCCn1c(N)c(N(CCOC)C(=O)Cn2c(=O)oc3ccccc32)c(=O)[nH]c1=O	nt	-4	nt	nt	nt	nt
C=C[C@@]1(C)CC(=O)[C@]2(O)[C@@]3(C)[C@@H](O)CCC(C)(C)[C@@H]3[C@H](O)[C@H](OC(C)=O)[C@@]2(C)O1	nt	72*	nt	nt	nt	nt
COCCNC(=O)CCC1CCN(Cc2ccc(-c3ccccc3)cc2)CC1	nt	15	-9	nt	-1	nt
Cc1nn(-c2ccccc2)c(N)c1N=Nc1ccccc1	-156	-49	-153	7	1	2
O=C(CNC(=S)N(Cc1ccccc1Cl)C1CCCC1)NCCN1CCOCC1	19	17	22	4	4	1
CCNc1oc(-c2ccc(OC)cc2)nc1S(=O)(=O)c1ccc(Br)cc1	49*	-28	1	6	2	4
